Laboratory results as given in PubChem BioAssay (NCI).
This is part of a sample that, as a whole, favours compounds with a hit. Of some 79,000 tested, about 15% had one in any assay. Cut-off read from the data, not from the text of the source: active = growth inhibition above about 70%; inactive = the rest.

Assays:
[1] = NCI Yeast Anticancer Drug Screen. Data for the rad50 strain (AID 155);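 note: 0% = growth of vehicle-only cultures of the same strain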; details: S. cerevisiae rad50 strain growth inhibition; at 50.0 µM; active compounds read high
Procedure, shortened: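 Compounds were tested on a yeast strain with an engineered DNA damage repair alteration; the reported value is growth inhibition normalised to vehicle treatment.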

[2] = NCI Yeast Anticancer Drug Screen. Data for the mec2-1 strain (AID 157); details: S. cerevisiae mec2-1 strain, at 50.0 µM, active compounds read high
Procedure, shortened: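 Yeast mec2-1 mutant treated with compound. Readout: growth inhibition vs vehicle controls.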

[3] = NCI Yeast Anticancer Drug Screen. Data for the sgs1 mgt1 strain (AID 161);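 note: 0% = growth of cultures given vehicle only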; details: S. cerevisiae sgs1 mgt1 strain, at 50.0 µM, active compounds read high
Procedure, shortened: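 Read-out: growth inhibition vs vehicle controls. Cells: mutant yeast strain deficient in DNA damage repair.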

[4] = NCI Yeast Anticancer Drug Screen. Data for the cln2 rad14 strain (AID 165);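 note: 0% = growth equal to vehicle treated cultures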; details: S. cerevisiae cln2 rad14 strain, at 50.0 µM, active compounds read high
Procedure, shortened: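 cln2 rad14 yeast strain; compound exposure; growth inhibition read vs vehicle controls.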

[5] = NCI Yeast Anticancer Drug Screen. Data for the bub3 strain (AID 167); details: S. cerevisiae bub3 mutant strain, at 50.0 µM, active compounds read high
Procedure, shortened: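 Growth of a checkpoint-deficient yeast mutant is measured after compound exposure. Values represent inhibition relative to vehicle.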

[6] = NCI Yeast Anticancer Drug Screen. Data for the mlh1 rad18 strain (AID 175); details: S. cerevisiae mlh1 rad18 strain growth inhibition; at 50.0 µM; active compounds read high
Procedure, shortened: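 Yeast w/ defined DNA-repair lesions; compound exposure; growth vs vehicle controls → % inhibition.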

Measured: growth inhibition

O=C(O)CCC(=O)Nc1cc([N+](=O)[O-])ccc1OCc1ccccc1
inactive: [1] 3.75% | [2] -7.55% | [3] -5.35% | [4] -12.4% | [5] -0.95% | [6] 3.5%

Nc1nc(F)nc2c1ncn2C1OC(CO)C(O)C1O (stereo not given)
inactive: [1] -10.3% | [2] 2.25% | [3] 8.25% | [4] 0.1% | [5] 2.15% | [6] -12.2%

CSc1ncnc2c1ncn2CC(=O)C1CCC2C3CCC4=CC(=O)CCC4(C)C3CCC12C (stereo not given)
inactive: [1] 7% | [2] -48.2% | [3] -1.9% | [4] -29.6% | [5] -28.9% | [6] 16.4%

CC(=O)c1cccc(F)c1C(C)c1ccc2ccccc2c1 (stereo not given)
inactive: [1] -3.85% | [2] 0.6% | [3] -8.8% | [4] 3.35% | [5] 15.4% | [6] 1.65%

Cc1ccc(S(=O)(=O)CCN2CCOCC2)cc1
inactive: [1] 15.3% | [2] -3.15% | [3] 5% | [4] -32.3% | [5] 5.85% | [6] 2.8%

CC(C)CCCC(C)C1CCC2C3CC([N+](=O)[O-])=C4CC(O[N+](=O)[O-])CCC4(C)C3CCC12C (stereo not given)
inactive: [1] 50.4% | [2] 20.1% | [3] 37.1% | [4] 23.6% | [5] 1.95% | [6] 20.2%

O=C1C(C2CCCCC2)=C2OCC3COC2(O3)c2ccccc21 (stereo not given)
inactive: [1] -8.75% | [2] -16.6% | [3] -20.1% | [4] -10.1% | [5] -14.6% | [6] -30.7%

S=c1cn[nH]c2ccccc12
inactive: [1] 16% | [2] 40.1% | [3] 16.9% | [4] 7.85% | [5] 49.6% | [6] 37.6%

Cc1nc(C)c(Cc2ccccc2)o1
inactive: [1] 1.05% | [2] 20.9% | [3] 18.1% | [4] 27.6% | [5] 5.3% | [6] 30.7%

Cc1cc([N+](=O)[O-])c2ncccc2c1
inactive: [1] -12.3% | [2] -7.7% | [3] -2.7% | [4] -33% | [5] -15.7% | [6] -6.95%

Clc1nc(-c2ccccc2)nc2ccccc12
inactive: [1] -10.1% | [2] -17.6% | [3] -18.2% | [4] -29.6% | [5] -19.8% | [6] -7.25%

Nc1c(F)c(F)c(C(=O)O)c(F)c1F
inactive: [1] -16.1% | [2] -20.6% | [3] -10.4% | [4] -3.9% | [5] -4.8% | [6] -29.4%

CCSC1OC(C(COC(C)=O)OC(C)=O)C(OC(C)=O)C1NC(=O)OCc1ccccc1 (stereo not given)
inactive: [1] -0.05% | [2] 5.75% | [3] -4.5% | [4] 7.2% | [5] 1% | [6] -18.1%

CC(C)O[Si](OC(C)C)(OC(C)C)OC(C)C
inactive: [1] 13.2% | [2] -16.1% | [3] -8.7% | [4] -3.25% | [5] 9.9% | [6] 2.6%

CS(=O)(=O)OCCCCCCCCCCCC1C=CCC1 (stereo not given)
inactive: [1] 10.3% | [2] -32.4% | [3] 5.15% | [4] 11.8% | [5] -8.25% | [6] 3.1%

CCOC(=O)N1C(=O)c2ccccc2C1=O
inactive: [1] -7.35% | [2] -13.2% | [3] -16.8% | [4] -8.75% | [5] -13.3% | [6] -9.25%

O=C(O)CCC(NC(=O)c1ccc(Nc2nc3ccc(C(F)(F)F)cc3nc2-c2ccccc2)cc1)C(=O)O (stereo not given)
inactive: [1] -11.5% | [2] 11.9% | [3] 4.75% | [4] -8.75% | [5] 1.25% | [6] -0.05%

Nc1ccc(S(=O)(=O)N/N=C/c2ccc(O)cc2)cc1
inactive: [1] 4.35% | [2] -21.4% | [3] 4.7% | [4] -22.1% | [5] 5.1% | [6] -11.3%

O=C1c2cn[nH]c2C(c2ccccc2)N1c1ccccc1 (stereo not given)
inactive: [1] 44.1% | [2] 6.8% | [3] 22.6% | [4] 24.3% | [5] 27.9% | [6] 38.9%

CN1CCC2(CC1)C(=O)N(Cc1ccccc1)C(=O)C2c1ccccc1 (stereo not given)
inactive: [1] -9.95% | [2] -6.95% | [3] -6% | [4] 6.05% | [5] 3.4% | [6] -13.4%
